Compounds with a hit are over-represented: about 1.2% of the library has one in this group of screens.
Tb PYK inh: T. brucei pyruvate kinase inhibition. Q57TT1. TbPYK enzyme, Kinase-Glo Plus ATP luminescence, 45 min. Potency, µM (series often up to 76.8 µM), for the others: at the top dose activity, negative = inhibition, actives largely listed as inhibitors. 410,000 tested, 0.12% active; note: % is set by controls: 0 for no effect and ±100 for the full control effect; nearly all actives have a fitted effect of over 50% in size
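T. brucei PYK with substrate was exposed to pin-transferred compounds across a concentration series, then started with 130 uM ADP (final). After 45 min at room temperature, Kinase-Glo Plus luminescence was read, normalized and curve-fitted.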
LmPK inh: LmPK (Leishmania mexicana) enzyme inhibition | Q27686 | purified LmPK, Kinase-Glo ATP luminescence, 1 h | Potency, µM (doses to about 57.5 µM), for the others: at the top dose activity change, negative = inhibition, hits mostly inhibitors | 290,000 tested, 0.37% active | AID 1721; note: % is set by controls: 0 for no effect and ±100 for the full control effect
Target sequence (Q27686 whole entry, looked up): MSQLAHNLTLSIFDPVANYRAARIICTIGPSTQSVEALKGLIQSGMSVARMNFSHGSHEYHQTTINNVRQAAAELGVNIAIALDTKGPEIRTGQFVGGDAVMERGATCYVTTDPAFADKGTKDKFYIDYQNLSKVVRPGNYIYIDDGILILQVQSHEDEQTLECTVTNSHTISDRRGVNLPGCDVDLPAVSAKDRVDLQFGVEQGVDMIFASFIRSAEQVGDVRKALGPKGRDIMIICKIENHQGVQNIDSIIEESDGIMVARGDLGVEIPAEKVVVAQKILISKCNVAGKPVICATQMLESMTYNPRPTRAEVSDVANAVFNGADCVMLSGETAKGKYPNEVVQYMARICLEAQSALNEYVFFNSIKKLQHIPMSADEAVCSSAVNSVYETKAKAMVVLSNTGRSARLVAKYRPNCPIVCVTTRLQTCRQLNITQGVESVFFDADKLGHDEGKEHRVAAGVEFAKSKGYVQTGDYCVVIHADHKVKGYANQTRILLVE
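Purified LmPK (0.1 nM) converted ADP (0.1 mM) to ATP with PEP (0.5 mM) in imidazole buffer pH 7.2 with KCl and MgCl2, 1 h at room temperature. ATP was read by Kinase-Glo luminescence; data normalized to uninhibited and no-enzyme controls.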
Giardia FBPA inh-1: Giardia lamblia aldolase inhibition | A8B2U2 | 290,000 tested, 0.71% active | purified Giardia FBPA | Potency, µM (doses to about 59.6 µM), inactives show at the highest dose activity, negative = inhibition, usual class: inhibitors; note: % is set by controls: 0 for no effect and ±100 for the full control effect; nearly all actives have a fitted effect of over 55% in size
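40 nM FBPA preincubated 10 min at RT with compound (up to 57.5 uM final), then substrate plus GAPDH/TPI/NAD/arsenate coupling and diaphorase/resazurin added. Fluorescence read after 20 min at RT, 525/598 nm.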
AMA1 RON2 block: disrupts binding of P. falciparum AMA1 to RON2 | AlphaScreen AMA1-biotinylated RON2 peptide binding | Potency, µM (highest dose often 58.2 µM), for inactives: at the top dose activity change, negative = inhibition, usual class: inhibitors | 360,000 tested, 0.2% active;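 note: 0% = vehicle wells and -100% = peptide control; nearly all actives have a fitted effect of over 45% in size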
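AMA1 (3D7) with his tag at 25 nM final met compounds first, then biotinylated RON2 peptide at 25 nM; detection used donor plus acceptor beads, 10 µg/mL apiece, read by AlphaScreen after 30 min at room temperature.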
NS1 function inh: influenza NS1 inhibition; Potency, µM (series often up to 46.1 µM), inactives show top-dose activity, positive = more growth; 270,000 tested, 0.4% active; AID 2326; calls by dose curve; note: actives are rising curves; nearly all actives have a fitted effect of over 50% in size
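A cell-based growth assay was used: compounds that relieve NS1-induced slow growth of budding yeast raise OD600. Assay medium was yeast nitrogen base with ammonium sulphate and -URA supplement, pH 6.0, with 2% galactose.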
Giardia growth: inhibitors of Giardia lamblia growth | shares compounds with Giardia FBPA inh-1 | Giardia lamblia trophozoite growth inhibition | Potency, µM (titrated, usually from 57.5 µM), without a hit: at the top dose activity change, negative = inhibition, usual class: inhibitors | 1,500 tested, 5% active | AID 2785;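 note: trophozoites exposed to compound for 48 h at 37 °C; % is set by controls: 0 for no effect and ±100 for the full control effect; nearly all actives have a fitted effect of over 70% in size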
Mammalian tox: counter-screen for Giardia aldolase inhibitors: mammalian cell toxicity. 1,500 tested, 4% active. mammalian cell viability counter-screen, qHTS. shares compounds with Giardia FBPA inh-1. AID 2786. Potency, µM (top dose mostly 57.5 µM), for the others: at the top dose viability change, negative = toxicity, actives largely listed as inhibitors;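 note: Chinese hamster ovary cells used as mammalian cytotoxicity surrogate; viability measured as cellular ATP by luminescence; compound exposure lasted 48 h before reading; % is set by controls: 0 for no effect and ±100 for the full control effect; nearly all actives have a fitted effect of over 60% in size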
Giardia FBPA inh-2: confirmation of Giardia fructose-bisphosphate aldolase inhibitors; shares compounds with Giardia FBPA inh-1; purified Giardia aldolase enzyme activity, qHTS; Potency, µM (highest dose often 57.5 µM), without a hit: top-dose activity change, negative = inhibition, hits mostly inhibitors; 1,500 tested, 5% active; note: % is set by controls: 0 for no effect and ±100 for the full control effect; nearly all actives have a fitted effect of over 45% in size
Rabbit FBPA inh: selectivity test for Giardia aldolase inhibitors: rabbit aldolase | shares compounds with Giardia FBPA inh-1 | Rabbit muscle FBPA enzyme inhibition, selectivity counter-screen | Potency, µM (titrated, usually from 57.5 µM), inactives show at the top dose activity, negative = inhibition, hits mostly inhibitors | 1,500 tested, 4% active | AID 2794; note: % is set by controls: 0 for no effect and ±100 for the full control effect; nearly all actives have a fitted effect of over 60% in size
GAPDH coupling: GAPDH inhibition flagged for Giardia aldolase hits; shares compounds with Giardia FBPA inh-1; GAPDH coupling enzyme counterscreen, biochemical, qHTS; Potency, µM (series often up to 57.5 µM), for the others: at the highest dose activity change, negative = inhibition, actives largely listed as inhibitors; 1,500 tested, 6% active; note: % is set by controls: 0 for no effect and ±100 for the full control effect; nearly all actives have a fitted effect of over 55% in size
* marks the source's active call; other numbers are inactive results; ? = inconclusive; . = no result given; ! = not active in a repeat; [ ] = dose if it differs, or a comment. Unless noted, calls come from the whole dose curve; as a rule, active = well fitted curve in the direction sought with a large enough effect; inconclusive = small, poorly fitted or top-dose-only effect, or another doubt; inactive = no such curve, though single readings can be large; an effect the other way counts as inactive or inconclusive. Potency is the fitted concentration of half-maximal effect.

SMILES	Tb PYK inh	LmPK inh	Giardia FBPA inh-1	AMA1 RON2 block	NS1 function inh	Giardia growth	Mammalian tox	Giardia FBPA inh-2	Rabbit FBPA inh	GAPDH coupling
CCOc1cc(/C=C2\SC(N)=NC2=O)ccc1O	-20%	-7%	7.9µM*	113%	26%	-14%[10.4 µM]	-4%	-12%	-1%	1%
COc1ccc(C(=O)NC(=S)Nc2cccnc2)cc1Cl	-6%	-3%	10µM*	42%	-1%	8%[10.4 µM]	-2%	7%	1%	6%
CC1CCN(C(=O)CN(CCc2ccccc2)S(C)(=O)=O)CC1	1%	1%	4%	-5%	?	.	.	.	.	.
O=C(O)c1ccc(/C=N/Nc2ccc(Cl)nn2)cc1	-10%	-1%	25µM*	11%	7%	?	4%	-15%	-15%	?
CC(/C=N/n1c(-c2ccc(Cl)cc2)n[nH]c1=S)=C\c1ccco1	?	3%	-3%	44%	15%	.	.	.	.	.
CC[C@@H]1CC(=O)N(SC[C@H](N)C(=O)O)C1=O	.	.	.	.	-1%	.	.	.	.	.
O=C(c1cc(C(F)(F)F)cc(C(F)(F)F)c1)N1CCC[C@@]2(CCN(Cc3ccncc3)C2)C1	5%	.	4%	.	.	.	.	.	.	.
Cc1ccc(OCCCn2ccnc2)c(Br)c1	14%	-4%	18µM*	-24%	-7%	-8%[10.4 µM]	19%	2%	14%	3%
Cc1nc(SCC(=O)c2ccc(F)cc2)n[nH]1	?	17%	28µM*	7%	-5%	16%[10.4 µM]	14%	6%	-4%	8%
O=S(=O)(/N=C(/Nc1cccc2ccccc12)c1ccccc1)c1ccccc1	6%	4%	2%	-3%	16%	.	.	.	.	.
C=CCc1cc(Cl)ccc1OCCN1CC(C)OC(C)C1 (stereo unspecified)	-12%	0%	18µM*	?	3%	-19%	-7%	-6%	-2%	0%
COCc1[nH]c(=S)c(C#N)cc1C(=O)OC	?	21%	16µM*	36%	7%	20%	8%	4%	1%	-8%
Oc1ccccc1N=Cc1c(O)ccc2ccccc12	-2%	-7%	?	-7%	-57%	7%[38.3 µM]	-14%	0.33µM*	?	-28%
NNC(=S)NC1CCS(=O)(=O)C1 (stereo unspecified)	-3%	3%	18µM*	53%	-1%	29%	11%	-3%	12%	2%
O=C(NC(=S)NNC(=O)c1cnccn1)c1ccc(F)cc1	-11%	9%	5%	-66%	.	.	.	.	.	.
CC1=C(C#N)C(=O)NC(=O)/C1=C\c1ccc(-c2cc(C)c(C)cc2[N+](=O)[O-])o1	-26%	1%	?	-21%	.	.	.	.	.	.
C[C@@H]1O[C@@H](OC[C@@H]2O[C@H](Oc3c(-c4ccc(O)cc4)oc4cc(O)cc(O)c4c3=O)[C@@H](O)[C@H](O)[C@H]2O)[C@H](O)[C@H](O)[C@H]1O	0%	.	.	3%	.	.	.	.	.	.
N#CC1=C2SCN(Cc3ccco3)CN2C(=O)CC1c1ccccc1F (stereo unspecified)	?	-8%	?	2%	10%	.	.	.	.	.
COc1ccc(CC(=O)NNC(=S)NC(=O)c2cccnc2)cc1	-4%	1%	?	39%	3%	.	.	.	.	.
C=C(C)C(=O)OCCOCC	.	.	15%	.	.	.	.	.	.	.
CNc1n[nH]c(=S)s1	?	2%	18µM*	-3%	2%	-17%	1%	-1%	-4%	12%
O=C(c1ccco1)N1CCN(c2ncnc3c(-c4ccc(Cl)cc4)nsc23)CC1	0%	-8%	3%	-6%	-3%	.	.	.	.	.
COCCCNC(=O)CN(c1cc(C(F)(F)F)ccc1Cl)S(C)(=O)=O	-5%	-4%	0%	-3%	9%	.	.	.	.	.
CC(C)=NO[C@@H](C)c1cn([C@H](CO)Cc2ccccc2)nn1	.	.	2%[12.9 µM]	.	.	.	.	.	.	.
COc1cc2c(cc1OC)C(c1c[nH]c3ccccc13)NCC2 (stereo unspecified)	.	.	2%	.	.	.	.	.	.	.
SMILES	Tb PYK inh	LmPK inh	Giardia FBPA inh-1	AMA1 RON2 block	NS1 function inh	Giardia growth	Mammalian tox	Giardia FBPA inh-2	Rabbit FBPA inh	GAPDH coupling
Cc1cc(C)cc(NC(=O)N2CCN(c3cc(-c4noc(C)n4)ccc3C)CC2)c1	0%	.	.	.	.	.	.	.	.	.
COc1cccc(CN2CCN(Cc3cc(OC)c(OC)c(OC)c3)CC2)c1OC	1%	-1%	13µM*	-7%	5%	?	-14%	-8%	3%	-11%
Cc1cc(C)nc(SCC(=O)Nc2nc(-c3ccccc3)c(-c3ccccc3)o2)n1	0%	1%	21%	34%	18%	.	.	.	.	.
CCOc1ccc(N=Nc2ccc(O)c3ncccc23)cc1	-6%	-6%	-8%	94%	4%	17%[38.3 µM]	-25%	?	-8%	-22%
Cc1cc(C)n(NC(=S)NC2CCCC2)c(=O)c1C#N	2%	0%	18µM*	-9%	1%	5%	9%	0%	15%	2%
Cn1c(=S)c2[nH]c(SCCN3CCCC3)nc2n(C)c1=O	-18%	4%	11µM*	81%	5%	11%[10.4 µM]	19%	1%	-3%	2%

Screening results as filed in PubChem BioAssay.
